# Results published in the supplement of paper PMC6411743.
# ± gives the standard deviation of the averaged measurements. Targets with the largest changes are over-represented here; the source holds about 5,400 in all.
# Target: T1, UniProt P35613|P35613-2
# T1 sequence (whole entry): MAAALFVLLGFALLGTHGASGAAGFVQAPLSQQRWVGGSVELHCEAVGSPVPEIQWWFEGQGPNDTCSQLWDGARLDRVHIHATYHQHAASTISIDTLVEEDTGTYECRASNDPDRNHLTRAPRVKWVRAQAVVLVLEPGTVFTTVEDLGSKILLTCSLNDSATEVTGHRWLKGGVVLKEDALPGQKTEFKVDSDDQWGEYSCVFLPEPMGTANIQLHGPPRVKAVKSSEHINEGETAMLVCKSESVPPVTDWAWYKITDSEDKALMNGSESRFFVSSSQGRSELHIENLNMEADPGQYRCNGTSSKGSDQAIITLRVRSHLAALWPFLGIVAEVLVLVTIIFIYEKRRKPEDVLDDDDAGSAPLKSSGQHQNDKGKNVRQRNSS
# Assay: NP40-soluble protein abundance relative to vehicle (solubility fold change) (ratio); higher = more soluble protein in presence of GTP
# Method: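 Solubility proteome profiling in Jurkat crude lysate. Lysate was treated with Mg-GTP (0.1-10 mM) for 10 min at room temperature and 3 min at 37 °C, then solubilised with 0.8% NP40 and benzonase, followed by ultracentrifugation. Proteins were quantified by TMT10 LC-MS/MS; the value is the NP40-soluble abundance relative to the NP40-processed vehicle, from 3 independent experiments.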
structure (smiles),measurement,setting,value
Nc1nc2c(ncn2[C@@H]2O[C@H](COP(=O)(O)OP(=O)(O)OP(=O)(O)O)[C@@H](O)[C@H]2O)c(=O)[nH]1 [guanosine triphosphate],NP40-soluble protein abundance,concentration: 0.1mM,0.873 ± 0.045
same,NP40-soluble protein abundance,concentration: 0.5mM,0.877 ± 0.074
same,NP40-soluble protein abundance,concentration: 1mM,0.91 ± 0.042
same,NP40-soluble protein abundance,concentration: 2mM,0.881 ± 0.081
same,NP40-soluble protein abundance,concentration: 4mM,0.878 ± 0.062
same,NP40-soluble protein abundance,concentration: 6mM,0.91 ± 0.087
same,NP40-soluble protein abundance,concentration: 8mM,0.872 ± 0.099
same,NP40-soluble protein abundance,concentration: 10mM,0.881 ± 0.065
